Test results as given in PubChem BioAssay (NCI).
About 83,000 compounds went through this panel and 20% of them were active in at least one assay; those are over-represented in the sample as a whole.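 Each cell line was grown in a 96-well plate and treated with one concentration of compound for 48 hours. Values below 10 were considered active.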 A number with no mark means an inactive call. Activity calls are given as the source filed them.

Key:
Assay in all cases: NCI-60 one-dose screen, 48 h (100 = growth as untreated, 0 = no growth, -100 = all killed)
Details in all cases: 10 µM unless noted
HCT-15 colon = test system: HCT-15 colon
HT29 colon = test system: HT29 colon
SNB-75 CNS = test system: SNB-75 CNS
SNB-19 CNS = test system: SNB-19 CNS
U251 CNS = test system: U251 CNS
PC-3 prostate = test system: PC-3 prostate
SK-MEL-5 melanoma = test system: SK-MEL-5 melanoma
UACC-62 melanoma = test system: UACC-62 melanoma
LOX IMVI melanoma = test system: LOX IMVI melanoma
SK-MEL-28 melanoma = test system: SK-MEL-28 melanoma

Structure (SMILES)	growth (HCT-15 colon)	growth (HT29 colon)	growth (SNB-75 CNS)	growth (SNB-19 CNS)	growth (U251 CNS)	growth (PC-3 prostate)	growth (SK-MEL-5 melanoma)	growth (UACC-62 melanoma)	growth (LOX IMVI melanoma)	growth (SK-MEL-28 melanoma)
COC(=O)c1ccc(-n2cc(CCCOS(=O)(=O)c3ccc(F)cc3)nn2)cc1	98.1%	101%	94.5%	93.9%	96.7%	93.4%	103%	92.5%	98.4%	101%
C(CCCSC1=NCCN1)CCSC1=NCCN1	102%	95%	91.4%	114%	98.2%	64.7%	107%	107%	99.1%	113%
COc1ccc(/C(C)=C(\c2ccc(Cl)cc2)c2ccc(OCCCN(C)C)cc2)cc1	20.4%	1.29% (active)	97.2%	73.8%	41%	68.2%	37.8%	83.9%	22.1%	75.1%
C=C1/C(=C\C=C2/CCC[C@]3(C)[C@@H]([C@H](C)CCCC(C)(C)O)CC[C@@H]23)C[C@@H](OC(=O)CBr)C[C@@H]1O	54.6%	39.2%	49.1%	94.6%	70.6%	40%	84.7%	69%	-50.9% (active)	93.6%
CC(C)n1cc(C2=C(c3cccc4ccccc34)C(=O)NC2=O)c2cc(Br)ccc21	43.1%	43.1%	38.6%	82.6%	60.4%	57.8%	-0.736% (active)	60%	1.07% (active)	90.7%
C=CCn1c(SCC(=O)Nc2ccc(C(=O)/C=C/c3ccc(Cl)cc3)cc2)nnc1-c1ccccc1	87.7%	89.2%	70.8%	92.6%	94.3%	75.2%	98.7%	85.1%	92.3%	90.2%
COc1cc2c(c(OC)c1OC)CCC(c1cccc(C(=O)Nc3ccc([N+](=O)[O-])cc3)c1)O2 (stereo not given)	54.5%	64%	66.7%	56.7%	57.7%	27.1%	15.4%	31.4%	52.9%	61.9%
C#CCOc1ccc(C2=NN(C)C3N=C(Cl)c4ncn(C)c4N23)cc1OCC#C (stereo not given)	92.1%	103%	97.6%	103%	98.7%	91.1%	86.1%	84.3%	89.2%	96.5%
CCCCCC(C)(O)C(C(=O)O)c1ccccc1 (stereo not given)	106%	101%	94.5%	97.1%	99.2%	93.2%	101%	103%	102%	98.4%
COc1cccc(C(=O)Nc2cccc(NC(=O)c3ccccn3)c2)c1	90.7%	93.1%	90.3%	108%	109%	98.3%	97.3%	96.3%	95.2%	97.5%
O=C1/C(=C/c2ccc(-c3ccc(Cl)cc3)o2)SC(=S)N1CCc1ccc(O)cc1	67.5%	25.2%	25.8%	87.2%	22.2%	53.2%	94.5%	50.5%	75.1%	93.6%
O=C1c2ccccc2-c2c1c1ccncc1c(=O)n2CCCn1ccnc1	40.8%	21%	50.3%	41.5%	20.4%	38%	28.5%	39.7%	6.42% (active)	88.3%
O=C(Nc1ccc2c(c1)-c1ccccc1C2)C1CC(=O)N(c2ccc3c(c2)OCO3)C1 (stereo not given)	89.3% [50 µM]	64.6% [50 µM]	-2.42% [50 µM] (active)	46.4% [50 µM]	19% [50 µM]	33.1% [50 µM]	56% [50 µM]	44.3% [50 µM]	63.1% [50 µM]	33.4% [50 µM]
O=C1C2C(c3cccs3)C=C(c3ccc(Cl)cc3)N2C(=S)N1c1ccccc1 (stereo not given)	112%	114%	97.9%	94.4%	97.9%	85.7%	97.8%	88.8%	98%	105%
COc1ccc(CNc2ccc3nc(CCC4CCCCC4)[nH]c3c2)cc1	42%	18.4%	69.4%	84%	60.9%	59.1%	38%	69.9%	81.5%	76.4%
CCCN1C2CCC1/C(=C\c1ccc(OC)cc1)C(=O)/C2=C/c1ccc(OC)cc1	71.1%	58%	84.9%	86.7%	70.3%	64%	64.1%	49.7%	74.8%	82.7%
O=C(OCc1ccc2c(Br)cc(Br)c(O)c2n1)N1CCN(C(=O)c2cc3ccccc3[nH]2)CC1	19.6%	59.6%	40.5%	31.6%	12.9%	27.5%	35.5%	19%	28.7%	58.1%
CN1CCN(Cn2nc(-c3cc(Cl)cc(Cl)c3Cl)oc2=S)CC1	99.5%	102%	80.9%	95.4%	97.5%	92.1%	101%	99.7%	93.8%	110%
COc1ccc(-c2cn(Cc3ccc4c(Br)cc(Br)c(O)c4n3)nn2)cc1	39.3%	89.5%	71.6%	96.9%	97.3%	91.4%	98.6%	95.6%	49.4%	96.3%
CO[C@H]1/C=C/O[C@@]2(C)Oc3c(C)c(O)c4c(O)c(c5c(nc6cc(C)ccn65)c4c3C2=O)NC(=O)/C(C)=C\C=C\[C@H](C)[C@H](O)[C@@H](C)C(O)[C@@H](C)[C@H](OC(C)=O)[C@@H]1C (stereo not given in full)	103%	96.7%	86.4%	99.9%	98.2%	90.4%	103%	98%	95.9%	104%
c1ccc2cc(Cn3cc[n+](Cc4ccc5ccccc5c4)c3)ccc2c1	91.2%	-31% (active)	19.3%	29.8%	21.8%	15.4%	-46.4% (active)	10.3%	37.5%	20.3%
COC(=O)CNC(=O)c1ccc(NC(=O)c2[nH]c(C)c(Cl)c2Cl)c(O[C@H]2CCNC2)c1	107%	108%	94.8%	102%	101%	96.8%	101%	98.7%	94.4%	115%
Nc1ccc(N)c2c1C(=O)c1cccc([N+](=O)[O-])c1C2=O	27.7%	44.7%	22.6%	26.2%	33.7%	49.3%	23.8%	5.05% (active)	22.4%	102%
CC(=O)O[C@H]1CC[C@@]2(C)C(=CC[C@@H]3[C@@H]2CC[C@]2(C)C(Cl)=C(c4nc5ccc(Cl)cn5c4NC(C)(C)C)C[C@@H]32)C1	100%	102%	76.4%	85.1%	88.5%	82.9%	95.2%	73.6%	89.8%	94.4%
